A selection: hits, their analogues and other compounds. The true share with any hit is near 2.1%.
aSyn yeast inh – rescues yeast growth from alpha-synuclein toxicity; Potency, µM (doses to about 46.1 µM), without a hit: top-dose growth rescue (activation), hits mostly activators; Yeast expressing alpha-synuclein, growth rescue, BacTiter-Glo, 24 h; AID 652106; 0.14% of 370,000 active; further: % of control where 0% means no effect; nearly all actives have a fitted effect of over 65% in size
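Readout is rescue of growth in alpha-synuclein-expressing yeast, so inhibitors of toxicity appear as activators. Growth after 24 hr at 30 deg C in galactose medium is quantified by luminescence.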
GRP78 ERSR act – ER stress response induction in glioma | U87-MG GRP78 promoter luciferase reporter, 16 h | Potency, µM, for the others: at the top dose activation, most hits filed as activators | 0.02% of 420,000 active | AID 602332; further: series mostly up to about 76 µM; % of control where 0% means no effect; nearly all actives have a fitted effect of over 35% in size
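ERSR induction read as luciferase luminescence (Bright-Glo, 10 min at room temperature) in stably transfected human U87-MG glioma cells exposed to compounds for 16 h, using GRP78 as sensor.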
Mito fusion yeast – mitochondrial division inhibition or fusion activation; S. cerevisiae fusion-defective mutant growth rescue, CellTiterGlo 48 h; Potency, µM (top dose mostly 46.1 µM), inactives show at the top dose growth rescue (activation), actives largely listed as activators; 0.23% of 320,000 active; AID 485298; further: % of control where 0% means no effect; nearly all actives have a fitted effect of over 45% in size
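Growth-rescue viability read-out: after 48 h at the non-permissive 37C in glycerol/ethanol YPEG, yeast mitochondrial fusion mutants are measured by CellTiterGlo luminescence; compounds (23 nl pinned per well) restoring growth score as division inhibitors or fusion activators.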
Abeta rescue – compounds reversing amyloid beta toxicity in yeast; 0.063% of 410,000 active; AID 1347071; yeast expressing A-beta42, growth rescue, OD600, 48 h; response scale: 0% DMSO, 100% iron-clioquinol control; Potency, µM (top dose mostly 46.1 µM), usual class: activators; further: nearly all actives have a fitted effect of over 55% in size
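Growth rescue measured by 600 nm absorbance after 48 h yeast culture at 30 C with compound. Values normalized between DMSO and an equimolar ferric chloride plus clioquinol control.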
TDP-43 yeast inh – inhibitors of TDP-43 toxicity in yeast; TDP-43 expressing yeast growth rescue, BacTiter-Glo, 24 h; Potency, µM (series often up to 46.1 µM), for inactives: top-dose growth rescue (activation), usual class: activators; 1.8% of 410,000 active; further: % of control where 0% means no effect; nearly all actives have a fitted effect of over 50% in size
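Yeast expressing TDP-43 (pregrown in raffinose, seeded at OD600=0.02 in galactose medium) exposed to compounds 24 hr at 30 deg C. Growth read by BacTiter-Glo luminescence; rescue of toxicity appears as increased signal.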
A-T KAP1 phos – potential ataxia-telangiectasia treatments restoring KAP-1 phosphorylation. F2112 A-T fibroblasts, KAP-1 phosphorylation AlphaLISA; neocarzinostatin DNA damage 30 min before lysis. Potency, µM (top dose mostly 57.5 µM), inactives show at the highest dose activation, most hits filed as activators. 0.19% of 320,000 active; further: % of control where 0% means no effect; nearly all actives have a fitted effect of over 45% in size
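ATM-like activity read as KAP-1 phosphorylation via AlphaLISA donor/acceptor antibody pairs after lysis and 6 hr at 25C. Cells were ATM-null patient fibroblasts (F2112, hTERT), dosed 60 min, then exposed to the DSB inducer NCS for 30 min.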
An asterisk follows results filed as active; i = inactive; u = inconclusive; x = no result given; [ ] = another dose, or the depositor's remark. The call rests on the fitted dose curve; in most records, active means well fitted curve in the direction sought with a large enough effect; inconclusive means small, poorly fitted or top-dose-only effect, or another doubt; inactive means no such curve, though single readings can be large; an effect the other way counts as inactive or inconclusive. Potency means the concentration at half of the fitted maximal effect.

SMILES | aSyn yeast inh | GRP78 ERSR act | Mito fusion yeast | Abeta rescue | TDP-43 yeast inh | A-T KAP1 phos
CC(C)(C)c1ccc(C(=O)Nc2onc3c2CCCC3)cc1 | x | -8.5% | x | i | u | x
C=CCc1ccccc1OCCSc1nc(-c2ccccc2F)nc2cc(=O)[nH]n12 | x | -2.7% | x | i | 11.0% | x
CCCCc1ccc(NC(=O)CC(C)(C)C)cc1 | 2.5% | 5.3% | x | i | 20µM* | -0.4%
NNC(=O)c1ccc(Cn2cc(Br)cn2)o1 | 0.3% | 0.8% | 0.9% | i | 10.8% | -13.9%
CCCCc1nn2c(C)c(-c3ccc(OCC)cc3)nc2s1 | x | -0.7% | x | i | 22.4µM* | x
CO[C@@H]1COC(=O)[C@H](C)NC(=O)C/C=C\[C@@H](C)[C@H](OC)COC(=O)[C@H](C)NC(=O)C/C=C\[C@H]1C | x | -3.9% | x | x | x | x
O=C(NCCN1Cc2ccccc2OC(c2ccccc2F)C1)c1ccco1 (stereo unspecified) | x | 3.2% | x | x | x | x
COc1ccc(CCNC(=S)NC(=O)c2cccc([N+](=O)[O-])c2)cc1OC | -1.5% | -5.4% | -6.6% | i | 12.6µM* | 4.4%
CCOC(=O)CCCc1ccc(/C(C)=N/NC(N)=S)cc1 | -7.7% | -2.2% | 7.8% | u | 20µM* | 42.7%
O=C(NCCSc1c[nH]c2ccccc12)c1ccc(Br)o1 | 9.8% | 1.2% | 8.0% | i | 17.8µM* | 16.6%
Cc1cccc(-c2nnc(SCc3cc(=O)c4cccc(Cl)c4[nH]3)n2C)c1 | x | -3.2% | x | i | 15.6% | x
CN1CCN(c2nc3cc(C(F)(F)F)ccc3n3cccc23)CC1 | -3.3% | -1.6% | 18.4µM* | i | -6.6% | x
O=[N+]([O-])c1nn(-c2ccc3c(c2)OCCO3)n(O)c1=NC1CCCCCC1 | 3.3% | 2.1% | u | i | 15.8µM* | x
Cc1ccc(-c2cc(C(=O)N/N=C/c3cccnc3)c3ccccc3n2)cc1C | -10.8% | 1.5% | x | i | 22.4µM* | x
CCCOC(=O)c1ccc(NC(=O)c2ccc(Br)o2)cc1 | -1.0% | 6.2% | 22.4µM* | i | 16.3% | 0.2%
O=C1C2C(C(=O)N1/N=C/c1ccc([N+](=O)[O-])o1)C1C=CC2C12CC2 (stereo unspecified) | 26.0% | -14.2% | 1.0% | i | 17.8µM* | 11.0%
COc1ccc(N2CCN(C(=O)c3ccc(COc4ccc([N+](=O)[O-])cc4)o3)CC2)cc1 | 3.9% | -2.4% | 15.2% | i | 11.2µM* | 6.9%
COc1ccc(C(=O)c2oc3ccc(OC)cc3c2N)cc1 | 0.5% | 3.8% | u | i | 11.2µM* | 9.6%
O=C(CSc1nncn1-c1ccccn1)Nc1cccc(Cl)c1 | 3.1% | -4.1% | -5.5% | i | -5.8%[0.397 µM] | 1.6%
CCCC(=O)Nc1nc(C)c(-c2csc(Nc3ccc(Cl)cc3)n2)s1 | -1.5% | -2.3% | -8.1% | i | 14.1µM* | -4.0%
COc1cc(C(O)c2nc(-c3ccccc3C)cs2)ccc1F (stereo unspecified) | 15.8% | -3.7% | x | i | u | x
CC(O)(c1ccc(F)c(F)c1)c1nc(/C=C/c2ccccc2)cs1 (stereo unspecified) | -59.3% | -5.4% | x | i | -78.3% | x
O=C(Nc1ccc(Cl)cc1)c1cc2c(cc1O)[nH]c1ccccc12 | -13.5% | -2.6% | -44.7% | i | 3.98µM* | 3.2%
Cc1ccc(CNC(=O)c2ccc3c(O)c(S(=O)(=O)c4ccc(Cl)cc4)c(=O)[nH]c3c2)cc1 | x | -4.3% | x | i | 5.9% | x
CCOC(=O)n1c(=O)oc2ccc(Cl)cc21 | 1.4% | 4.4% | -0.1% | i | 10µM* | x
SMILES | aSyn yeast inh | GRP78 ERSR act | Mito fusion yeast | Abeta rescue | TDP-43 yeast inh | A-T KAP1 phos
CC(C)(C)n1ncc2c(=O)n(Cc3ccc(C(F)(F)F)cc3)cnc21 | x | -8.3% | x | x | x | x
O=c1ccc2ccc(O)c(O)c2o1 | -11.2% | 41.4µM* | 23.1µM* | x | x | x
CCOC(=O)c1ccccc1NC(=S)N1CCC(C)CC1 | 0.6% | -2.5% | 0.4% | i | 11.2µM* | -2.6%
CC(C)NC(=S)NC(=O)c1ccc(-c2ccccc2)cc1 | -16.5% | 4.2% | 8.6% | i | 17.8µM* | 0.9%
COc1cccc(OCc2nc3c4cnn(-c5ccccc5)c4ncn3n2)c1 | -7.1% | -4.7% | -3.6% | i | -16.6% | -8.5%
CCCC(=O)NC(=S)NNC(=O)c1ccc([N+](=O)[O-])cc1 | 20µM* | -2.5% | -10.2% | i | 14.9% | 3.4%
CCN=c1scc(-c2ccco2)n1/N=C/c1ccc(OC)c(O)c1 | -2.8% | 1.4% | 5.2% | i | u | x
COc1ccc(NC(=O)C(C2CC2)n2c(=O)c(-c3ccccc3)nc3ccccc32)cc1 (stereo unspecified) | 12.3% | x | x | i | 20µM* | x
c1ccc(-c2nnc(CN3CCN(c4ccccc4)CC3)o2)cc1 | -0.7% | -3.4% | -0.2% | i | 24.1% | -0.7%
CC(=O)c1sc(Nc2nc3cc4c(cc3s2)OCO4)nc1C | -0.3% | -2.0% | 2.8% | i | -12.4% | 1.0%
CNc1c(NC(=O)c2ccc3c(c2)OCO3)c(=O)oc2ccccc12 | -2.5% | -2.7% | -8.5% | i | -11.9% | -4.7%
COC(=O)Cc1ccc(NC(=O)c2ccc(Br)o2)cc1 | -12.4% | u | 0.4% | i | -5.1% | -11.6%
Cc1ccc(NC(=O)CN(C)Cc2cc(=O)n3ccsc3n2)cc1 | -5.2% | -4.5% | 0.1% | i | -14.6% | 12.6µM*
COc1ccc(-n2nc([N+](=O)[O-])c(=NCCc3cccc(C)c3)n2O)cc1 | 4.9% | -0.5% | 3.3% | i | 12.6µM* | 0.8%
CCN(C(=O)COC(=O)c1c(C)nn(-c2ccccc2)c1C)C1CCS(=O)(=O)C1 (stereo unspecified) | -1.2% | 1.1% | -5.4% | i | -9.3%[9.22 µM] | -0.6%
COc1ccc(N/C(C)=C/C(=S)Nc2ccccc2)cc1 | 22.4% | -4.1% | -0.4% | i | 12.6µM* | -5.1%
CN1CCN(c2cc(-c3ccoc3)ncn2)CC1 | x | 1.7% | x | x | x | x
CC(C)=CCN1CCN(Cc2nc(-c3ccc(F)cc3)cs2)CC1CCO (stereo unspecified) | 4.1% | 1.2% | -6.5% | i | -13.1% | 1.3%

Compound activity as filed in PubChem.
